We go through 32 molecules from PubChem BioAssay (EPA / NIEHS).

Results filed as inconclusive are left out. The source made the active and inactive calls. How the source made its calls: active means hit-call score of the fitted dose curve at least 0.9, where 1 is the maximum; inconclusive means response in the unintended direction; inactive means score below 0.9.

Bile acid receptor (Homo sapiens), sequence (Q96RI1 whole entry, looked up, the tested form may be a part): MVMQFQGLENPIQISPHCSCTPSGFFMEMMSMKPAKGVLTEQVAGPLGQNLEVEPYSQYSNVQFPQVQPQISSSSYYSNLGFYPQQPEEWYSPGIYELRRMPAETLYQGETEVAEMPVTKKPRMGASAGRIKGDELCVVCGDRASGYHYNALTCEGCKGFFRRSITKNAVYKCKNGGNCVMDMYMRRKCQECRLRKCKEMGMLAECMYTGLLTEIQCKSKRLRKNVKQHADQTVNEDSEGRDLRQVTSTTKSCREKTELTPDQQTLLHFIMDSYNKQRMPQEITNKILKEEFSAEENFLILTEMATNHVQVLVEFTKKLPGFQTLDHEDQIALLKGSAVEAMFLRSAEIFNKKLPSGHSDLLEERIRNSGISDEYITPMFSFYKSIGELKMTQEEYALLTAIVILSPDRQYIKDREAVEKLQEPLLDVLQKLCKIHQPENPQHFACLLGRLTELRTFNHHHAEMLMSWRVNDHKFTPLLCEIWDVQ

The first experiment concerns the target Bile acid receptor (Homo sapiens) (UniProt Q96RI1). In words: ATG_FXR_TRANS: Attagene TRANS-FACTORIAL HepG2 Assay for Farnesoid X Receptor (FXR) (AID 2282979).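 Further: hits raise reporter mRNA above DMSO so AC50 marks FXR activation.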 The note with it: HepG2 Attagene TRANS FXR-GAL4 reporter transcription. In short, it runs like this: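 HepG2 cells were transiently transfected with GAL4-UAS reporters driven by chimeric NR-Gal4 proteins and dosed for 24 h. Reporter mRNA was quantified by RT-PCR, fluorescent labelling, HpaI digestion and capillary electrophoresis, with gain of signal scored versus DMSO.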
As to `C=Cc1ccc(O)c(OC)c1`, the molecule was classed as inactive.
In the case of `CCOC(=O)CN[C@@H](C(=O)N1CC[C@H]1C(=O)NCc1ccc(/C(N)=N/O)cc1)C1CCCCC1`, the molecule was called inactive.
On to `C=COC(=O)C(C)(C)CCCCCC`, for which the molecule was called inactive.
As a reminder, the AC50 is the midpoint of the concentration-response curve, whichever way the signal moves. Consider `O=C(Nc1ccc(Cl)c(Cl)c1)c1cc(Cl)cc(Cl)c1O`, for which the AC50 was 3.82 µM (active).
With `C=CC(C)(CCC=C(C)C)OC(C)=O` (configuration not stated), the call was inactive.
The same measure, in the same setting: to `CCCCCc1ccc(O)cc1` belongs “inactive”; to `FC(F)(F)C(F)(F)C(F)(F)Br`, “inactive”; to `CCCCCCCCC(C)=O`, “inactive”.
Still for that read-out and setting: to `Clc1ccc(Nc2nnc(Cc3ccncc3)c3ccccc23)cc1` belongs “inactive”; to `C=CC(=O)OCCC(F)(F)C(F)(F)C(F)(F)C(F)(F)C(F)(F)C(F)(F)F`, “inactive”.
Same read-out and setting: to `COc1cc(OC)nc(NC(=O)NS(=O)(=O)Nc2ccccc2C(=O)N(C)C)n1` belongs “inactive”.
Consider `OCC(F)(F)C(F)(F)C(F)(F)C(F)(F)C(F)(F)C(F)(F)C(F)(F)C(F)(F)C(F)(F)C(F)(F)C(F)(F)F`, for which the molecule was called inactive.
With `CCC(=O)C=Cc1ccc(OC)cc1`, the molecule was classed as inactive.
For the molecule `CC(C)(C)c1ccc(CCC=O)cc1`, the molecule was called inactive.
For `COCN(COC)c1nc(N(COC)COC)nc(N(COC)COC)n1`, the molecule was called inactive.
Regarding `CC(=O)CC(C)C`, the result was inactive.
Take `O=C1OC(=O)c2cc(-c3ccc4c(c3)C(=O)OC4=O)ccc21`: the call was inactive.
Turning to `CC[N+](CC)(CC)Cc1ccccc1`, the outcome was inactive.
For `CC(C)(C)C1CCCCC1O` (configuration not stated), the outcome was inactive.
The same measure, in the same setting: to `FC(F)(F)N1C(F)(F)C(F)(F)OC(F)(F)C1(F)F` belongs “inactive”.
As for `CC1COCc2cc3c(cc21)C(C)(C)C(C)C3(C)C` (configuration not stated), the molecule was classed as inactive.

For the next experiment, the target named is Oxysterols receptor LXR-alpha (Homo sapiens) (UniProt Q13133). Description: ATG_LXRa_TRANS: Attagene TRANS-FACTORIAL HepG2 Assay for human Liver X Receptor alpha (LXRa) (AID 2282980). As to conditions: HepG2 Attagene TRANS reporter, LXRa transactivation. In short, it runs like this: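 HepG2 cells transiently transfected with GAL4-UAS reporter units for chimeric NR-Gal4 proteins, exposed to chemicals for 24 h. Reporter mRNA quantified by RT-PCR and capillary electrophoresis; gain of signal fitted relative to DMSO.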
Oxysterols receptor LXR-alpha (Homo sapiens), sequence (Q13133 whole entry, looked up, the tested form may be a part): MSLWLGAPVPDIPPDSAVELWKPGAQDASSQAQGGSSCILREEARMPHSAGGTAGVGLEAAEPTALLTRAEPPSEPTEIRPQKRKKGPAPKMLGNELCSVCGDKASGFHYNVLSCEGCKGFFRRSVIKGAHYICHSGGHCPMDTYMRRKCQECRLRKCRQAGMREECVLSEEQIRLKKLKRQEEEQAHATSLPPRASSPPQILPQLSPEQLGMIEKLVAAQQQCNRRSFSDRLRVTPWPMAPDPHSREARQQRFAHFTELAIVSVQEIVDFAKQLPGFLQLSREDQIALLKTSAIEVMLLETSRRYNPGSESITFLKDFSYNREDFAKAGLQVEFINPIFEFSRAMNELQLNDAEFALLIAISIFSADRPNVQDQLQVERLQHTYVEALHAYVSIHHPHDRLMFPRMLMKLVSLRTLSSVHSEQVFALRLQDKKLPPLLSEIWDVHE
Consider `C=Cc1ccc(O)c(OC)c1`, for which the molecule was classed as inactive.
On to `CCOC(C)=O`, for which the molecule was called inactive.
Take `Cc1ccc(N=Nc2c(O)ccc3ccccc23)c(C)c1`: the result was inactive.
On to `C=COC(=O)C(C)(C)CCCCCC`, for which the molecule was classed as inactive.
With `O=C(Nc1ccc(Cl)c(Cl)c1)c1cc(Cl)cc(Cl)c1O`, the molecule was called inactive.
`Cc1cc(C(=C2C=CC(=Nc3ccc(S(=O)(=O)O)cc3)C=C2)c2ccc(Nc3ccc(S(=O)(=O)O)cc3)cc2)cc(S(=O)(=O)O)c1N`: the outcome was inactive.
The same measure, in the same setting: to `CCOCCOCC` belongs “inactive”.
The same measure, in the same setting: to `C=CC(C)(CCC=C(C)C)OC(C)=O` (configuration not stated) belongs “inactive”; to `c1cnc2c(c1)ccc1cccnc12`, “inactive”.
On the same count and under the same terms, to `CCC(C)c1nccnc1OC` (configuration not stated) belongs “inactive”; to `FC(F)(F)C(F)(F)C(F)(F)Br`, “inactive”; to `CCCCCCCCC(C)=O`, “inactive”.
Turning to `Cc1cc(=O)oc2cc(O)ccc12`, the call was inactive.
`C=CC(=O)OCCC(F)(F)C(F)(F)C(F)(F)C(F)(F)C(F)(F)C(F)(F)F`: the outcome was inactive.
With `Oc1cccc2c(O)cccc12`, the molecule was classed as inactive.
As to `NC(=NCCCCCCN=C(N)/N=C(\N)Nc1ccc(Cl)cc1)/N=C(\N)Nc1ccc(Cl)cc1`, the molecule was classed as inactive.
On the same count and under the same terms, as for `Oc1cc2ccccc2cc1O`, the entry is “inactive”; as for `CC(=O)CC(C)C`, “inactive”; as for `CC(C)C=O`, “inactive”.
The same measure, in the same setting: as for `CC[N+](CC)(CC)Cc1ccccc1`, the entry is “inactive”; as for `CC1COCc2cc3c(cc21)C(C)(C)C(C)C3(C)C` (configuration not stated), “inactive”.
